KB-V1 cytotox: kills drug-selected multidrug resistant KB-V1 cells; KB-V1 MDR cells viability, CellTiter-Glo, 72 h; Potency, µM (highest dose often 46.1 µM), most hits filed as cytotoxic; 400,000 compounds, 3.4% hits; also: potency is read from the fitted curve at half-maximal effect; nearly all actives have a fitted effect of over 60% in size
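KB-V1, DMEM (no phenol red) + 10% FBS; cpd pin-transferred, titration series; 72 h, 37 degrees C; CellTiter-Glo, luminescence. Data normalized, curve-fit.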
Nrf2 block: Nrf2 pathway inhibition | A549 ARE-Fluc reporter, luciferase luminescence, 18-24 h | Potency, µM (series often up to 46 µM), for the others: at the top dose activity change, negative = inhibition, hits mostly inhibitors | 360,000 compounds, 2.1% hits; also: potency is read from the fitted curve at half-maximal effect; nearly all actives have a fitted effect of over 60% in size
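In this cell-based qHTS, ARE-driven firefly luciferase in A549 cells reports Nrf2 activity; the luminescent signal after BugLite lysis is the measured value, with a prior CellTiter-Fluor read for cell health.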
A549 tox: A549 cytotoxicity, counter-screen for Nrf2 inhibitors. A549 ARE-Fluc cells, CellTiter-Fluor viability, 18-24 h. Potency, µM (top dose mostly 46 µM), for inactives: at the top dose activity change, negative = cytotoxicity, most hits filed as inhibitors. 390,000 compounds, 0.16% hits; also: potency is read from the fitted curve at half-maximal effect
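A549 ARE_Fluc cells in 5% FBS OPTI-MEM were exposed to compounds in concentration-response for 18-24 h at 37 deg C. Viability was read by CellTiter-Fluor fluorescence (Ex 405/Em 525) after 30 min, before the luciferase read.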
Giardia killer: Giardia lamblia killing | activity change, % at 7.66 µM, hits read low | Giardia lamblia trophozoite viability | 340,000 compounds, 0.15% hits; in the data active = activity change below about -80%; inconclusive = between about -30% and that limit;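 also: parasites exposed to compound for two days anaerobically before the ATP read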
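Anaerobic 48 hrs incubation at 37 deg C of 100 trophozoites/well with test compounds; ATPLite 1-Step luminescence, 15-30 min RT, reports cellular ATP as viability.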
PI4K2A block: blocks human PI4K2A kinase activity; Q9BTU6; purified PI4K2A, ADP-Glo luminescence, 1 h; hits give low values; activity change, negative = inhibition, % at 76.9 µM; 420,000 compounds, 0.13% hits; in the data active = activity change below about -50%; inconclusive = mostly about -30% to -49%;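 also: -100% = wells without enzyme as full effect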
Target sequence (Q9BTU6 whole entry, looked up): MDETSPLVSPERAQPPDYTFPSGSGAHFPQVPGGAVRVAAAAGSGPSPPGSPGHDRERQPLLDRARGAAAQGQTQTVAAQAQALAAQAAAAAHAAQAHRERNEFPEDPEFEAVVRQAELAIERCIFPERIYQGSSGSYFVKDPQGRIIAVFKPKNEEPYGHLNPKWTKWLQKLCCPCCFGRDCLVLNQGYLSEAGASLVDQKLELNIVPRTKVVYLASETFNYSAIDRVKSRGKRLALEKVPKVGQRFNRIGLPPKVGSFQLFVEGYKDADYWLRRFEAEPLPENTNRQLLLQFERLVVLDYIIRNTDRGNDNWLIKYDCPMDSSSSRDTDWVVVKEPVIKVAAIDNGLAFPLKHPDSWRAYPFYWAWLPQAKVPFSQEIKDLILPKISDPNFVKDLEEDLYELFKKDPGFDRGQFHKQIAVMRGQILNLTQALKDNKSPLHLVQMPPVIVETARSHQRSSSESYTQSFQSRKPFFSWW
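Compounds are screened against recombinant PI4K2A using PI as substrate and ATP, the latter dispensed at 300 microM. Reactions run one hour at ambient temperature before ADP-Glo detection; full inhibition defined by wells lacking enzyme.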
KB-3-1 tox: KB-3-1 parental cell cytotoxicity; Potency, µM (top dose mostly 46.1 µM), usual class: cytotoxic; KB-3-1 viability, CellTiter-Glo ATP luminescence, 72 h; 400,000 compounds, 1.4% hits; AID 1347075; also: potency is read from the fitted curve at half-maximal effect; nearly all actives have a fitted effect of over 60% in size
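KB-3-1 parental drug-naive adenocarcinoma cells in DMEM/10% FBS, incubated 72 h at 37 C with pin-transferred compounds across a concentration series. Viability by CellTiter-Glo luminescence; concentration-response curves fitted after normalization.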
The depositor's hits bear a star; i = inactive; ? = inconclusive; . = not tested or not shown. Most compounds without a hit are left out; they make up all but 5.7% or so of the library. Unless noted, calls follow the shape of the dose curve; as a rule, active = well fitted curve in the direction sought with a large enough effect; inconclusive = small, poorly fitted or top-dose-only effect, or another doubt; inactive = no such curve, though single readings can be large; an effect the other way counts as inactive or inconclusive. Unless noted, % is scaled to controls: 0 for no effect and ±100 for the full control effect.

SMILES | KB-V1 cytotox | Nrf2 block | A549 tox | Giardia killer | PI4K2A block | KB-3-1 tox
O=C(Nc1cccc2cccnc12)OCc1ccccc1 | . | 26.7% | 1.6% | -22.2 | . | .
O=C(NC1CCCCC1)c1sc(=S)n2c1[nH]c(=O)c1ccccc12 | 20.6µM* | ? | ? | -12.0 | 2.5 | ?
Cc1ccc2nc(-c3ccccn3)c(Nc3ccccc3C)n2c1 | 0.731µM* | ? | ? | 7.4 | -0.1 | ?
Cc1cc(C(=O)CSc2nncs2)c(C)n1-c1c(C)n(C)n(-c2ccccc2)c1=O | i | 25.7% | -2.2% | -7.3 | 2.1 | i
O=C(NCC1CN(c2ccc(N3CCOCC3=O)cc2)C(=O)O1)c1ccc(Cl)s1 (stereo not drawn) | . | . | . | . | -0.7 | .
Cc1cccn2c(=O)c3cc(C(N)=S)c(=N)n(CCCOC(C)C)c3nc12 | i | -12.3% | 16.8% | -14.4 | -16.3 | ?
C/C(=N\NC(=O)CSCc1ccc([N+](=O)[O-])cc1)c1ccccc1 | ? | ? | 10.7% | 5.8 | -0.3 | i
CC(=O)O[C@H]1CC[C@H]2[C@@H]3CCc4cc(O)ccc4[C@H]3CC[C@]12C | 14.6µM* | ? | -1.6% | -8.8 | -3.3 | ?
COc1ccc(C)cc1NC(=O)C(NCC1CCCO1)c1ccccc1 (stereo not drawn) | 16.4µM* | -3.9% | -1.5% | -1.9 | 3.7 | i
CCOc1ccc(Nc2cc(C)nc(-n3nc(C)cc3C)n2)cc1 | ? | ? | -18.7% | 10.7 | 4.3 | 0.411µM*
CCn1c(CCNC(=O)c2ccc(OC)cc2)nnc1SCc1ccc(Cl)c(Cl)c1 | 4.61µM* | ? | -24.0% | 9.8 | 0.7 | ?
c1ccc(-c2nnc3nc(N4CCCCC4)nc(N4CCCCC4)n23)cc1 | 18.4µM* | 2.4% | 13.0% | -26.4 | 0.0 | ?
CC(C)(C)c1ccc(-n2ncc3c2CCCC3NC(=O)CN2CCOC2=O)cc1 (stereo not drawn) | i | ? | -7.3% | -2.4 | 3.2 | i
CCOc1ccc2nc(NC(=O)CSc3nc4c(c(=O)n(C)c(=O)n4C)n3C(C)C)sc2c1 | 3.66µM* | -24.6% | 1.8% | 10.1 | 0.6 | ?
Cn1c(=O)c2c(nc(C3CC4C5CCC(C5)C4C3)n2C)n(C)c1=O (stereo not drawn) | 14.6µM* | ? | -2.6% | ? | 2.0 | i
COC(=O)c1ccc(NC(=O)c2cc(-c3ccncc3)nc3ccccc23)cc1 | i | 16.6% | -12.7% | 9.8 | -0.3 | 23.1µM*
CCOc1ccc(CCNC(=O)c2cc3sc(CC)cc3n2C)cc1OCC | . | 18.4µM* | 0.3% | . | -11.4 | .
CC(CC(=O)Nc1ncc([N+](=O)[O-])s1)c1ccccc1 (stereo not drawn) | ? | ? | ? | -85.5* | 0.1 | i
CCOC(=O)c1sc(NC(=O)CSc2n[nH]c(-c3ccccc3)n2)c(C#N)c1C | ? | 23.1µM* | -22.5% | 5.5 | -5.9 | i
CN(C)N1C(N)=C(C#N)C(c2ccccc2)C2=C1CC(C)(C)CC2=O (stereo not drawn) | i | 1.1% | 1.4% | -0.6 | 3.4 | i
CC(=O)OCC(NC(=O)C(C)NC(=O)OC(C)(C)C)C1OC(n2ccc(=O)[nH]c2=O)C(OC(C)=O)C1OC(C)=O (stereo not drawn) | . | ? | 12.6% | -28.3 | . | .
CCOC(=O)C1C(=O)C=C(c2ccc(C)cc2)CC1c1ccc([N+](=O)[O-])cc1 (stereo not drawn) | 7.31µM* | 4.9% | 1.2% | 10.3 | 4.0 | i
CCOc1ccc(NC(=O)c2cccc3ccccc23)cc1 | 5.8µM* | 5.7% | -7.9% | -20.7 | -3.4 | ?
COc1ccc(N/C=C/C(=O)c2cc(OC)c(OC)c(OC)c2)cc1 | ? | 12.6% | -10.0% | 17.4 | -0.8 | 3.66µM*
CCCn1c(=N)c(C(=O)NCC2CCCO2)cc2c(=O)n3cccc(C)c3nc21 (stereo not drawn) | i | 4.9% | ? | -7.4 | -5.1 | 20.6µM*
SMILES | KB-V1 cytotox | Nrf2 block | A549 tox | Giardia killer | PI4K2A block | KB-3-1 tox
Cc1ccc(Nc2c([N+](=O)[O-])c(=O)oc3ccccc23)cc1 | ? | 18.4µM* | ? | -2.7 | -19.9 | ?
CCOC(=O)c1ccc(OCC(=O)c2ccc(O)cc2O)cc1 | i | ? | -1.0% | -26.3 | -6.7 | i
CN(C)c1ccc(-c2nc3ccccn3c2/N=C/c2ccc(Br)cc2)cc1 | 9.2µM* | 7.8% | 5.0% | ? | -23.4 | 14.6µM*
COCCn1c(C)cc(O)c(C(c2ccccc2OC)N2CCN(c3ccccc3)CC2)c1=O (stereo not drawn) | i | . | 4.1% | . | 1.4 | i
Nc1c(C(=O)NCc2ccccc2)nnn1Cc1cccc(Br)c1 | . | ? | -6.0% | . | -5.9 | .
O=C(CN1CCCCC1)Nc1cc(Cl)ccc1Oc1ccccc1 | ? | ? | -4.8% | -2.6 | 1.3 | ?
COc1cnc(-c2ccccn2)nc1N(C)C | 20.6µM* | 8.2µM* | ? | 9.5 | -20.8 | ?
COc1ccc(CNC(=O)c2cn(Cc3ccccc3F)c(=O)s2)cc1 | ? | . | . | . | -2.7 | i
Cc1cccc(C)c1NC(=O)CNC(=O)c1c(C)nn(-c2ccccc2)c1Cl | i | -1.2% | 12.9% | 2.8 | 4.4 | i
CCC(C)Sc1ccc(-c2nc3ccc(C)cn3c2NCc2ccccc2)cc1OC (stereo not drawn) | ? | ? | ? | -1.4 | 3.4 | i
O=C(NCCc1ccccn1)c1ccc2c(c1)ncn2C1CCCCC1 | . | . | . | . | -5.0 | .
CCNS(=O)(=O)c1ccc(CCC(=O)Nc2cc(Cl)ccc2Oc2ccccc2)cc1 | 16.4µM* | ? | -17.8% | 8.4 | -13.3 | i
O=C(COc1ccc([N+](=O)[O-])cc1)N1CCC(c2nc3ccccc3s2)CC1 | ? | 14.6µM* | -25.5% | . | 4.4 | ?
Cc1c(Cl)c([N+](=O)[O-])nn1CCCC(=O)Nc1cc(Oc2ccccc2)cc([N+](=O)[O-])c1 | ? | 19.9% | 0.4% | -5.5 | 4.3 | i
C/C(=N\NC(=O)c1ccc(OC2CCCC2)cc1)c1ccc(O)cc1 | ? | -20.9% | -10.1% | 8.7 | -0.3 | 3.66µM*
CCOc1ccc(/C=C/C(=O)c2cc(Br)ccc(=O)c2O)cc1 | 10.3µM* | 16.4µM* | -29.2% | -0.1 | -5.6 | ?
COc1cc(NC(=O)CSc2nc(C)c(C)c(C)n2)c(C)cc1[N+](=O)[O-] | 14.6µM* | 3.1% | 0.5% | 9.2 | -0.7 | i
